Data on seven compounds can be found in PubChem BioAssay (Tox21).

Molecules are shown by their SMILES. A number with no mark means an inactive call. Results filed as inconclusive are left out. The source made the active and inactive calls. Unless noted, calls come from the whole dose curve; as a rule, active = well fitted curve in the direction sought with a large enough effect in the repeat runs; inconclusive = weak or mixed curves; inactive = no such curve, though single readings can be large; an effect the other way counts as inactive or inconclusive.

Test [1] in a line: qHTS assay for small molecules that induce genotoxicity in human embryonic kidney cells expressing luciferase-tagged ATAD5 (AID 651632). Note: nearly all actives have a fitted effect of over 15% in size. The method in brief:
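HEK293T cells carrying luciferase-tagged ATAD5 were given compound or DMSO vehicle and incubated 16 hr at 37C, 5% CO2. Luciferase activity was read after 30 min at room temperature with Amplite; a rise signals genotoxic stress.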
Background: In qHTS, concentration-response curves come from the screen itself.

The nature of test [2]: qHTS assay for small molecule agonists of the p53 signaling pathway - cell viability (AID 651633; calls by dose curve; note: nearly all actives have a fitted effect of over 30% in size; note: potency is the fitted concentration of half-maximal effect;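 for activity change, negative = cytotoxicity: p53RE-bla HCT reporter cells with a stable beta-lactamase p53 reporter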). An outline of the steps: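 Viability counter-read: CellTiter-Glo luminescence (30 min, room temperature) in the same p53RE-bla plates. These plates had been exposed to compounds for 16 h at 37 C.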
A short description of test [3]: qHTS assay for small molecules that induce genotoxicity in human embryonic kidney cells expressing luciferase-tagged ATAD5 - cell viability (AID 651634; calls by dose curve; note: nearly all actives have a fitted effect of over 25% in size). An outline of the steps: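 HEK293T cells carrying luciferase-tagged ATAD5, 2,000 cells/well, exposed to compound for 15.5 hr at 37C. Viability read as live-cell protease activity by CellTiter-Fluor fluorescence after 30 min at 37C.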

Test [4] in a line: qHTS assay for small molecule disruptors of the mitochondrial membrane potential - cell viability (AID 720634; calls by dose curve;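 note: human HepG2 liver cancer cells; nearly all actives have a fitted effect of over 20% in size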). The method in brief:
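HepG2 cells, 2,000 per well, attached overnight, then treated 1 hr at 37 C, 5% CO2. Viability read as ATP by CellTiter-Glo luminescence after 30 min at room temperature. Read in the same wells as the m-MPI membrane-potential dye assay.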

Test [5] is described as follows: qHTS assay for small molecule disruptors of the mitochondrial membrane potential (AID 720635). Note: potency is the fitted concentration of half-maximal effect. The method in brief:
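Mitochondrial membrane potential tracked with Mito-MPS dye, red aggregates (ex 540/em 590 nm) against green monomers (ex 490/em 535 nm). Compound treatment 1 hr at 37C, dye 30 min in HepG2.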

Test [6] can be described thus: qHTS assay to test for compound auto fluorescence at 590 nm (red) in HepG2 cells (AID 720674). An outline of the steps: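 Red autofluorescence (Ex/Em 540/590 nm, Rose Bengal sodium equivalents) was measured in HepG2 cells, 2,000 per well in MEM plus 10% FBS, plated overnight at 37 C. Readings were taken 1 hr after adding 23 nL compound or DMSO, at 37 C and 5% CO2.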

A short description of test [7]: qHTS assay to test for compound auto fluorescence at 535 nm (green) in HepG2 cells (AID 720675).
A short description of test [8]: qHTS assay to test for compound auto fluorescence at 460 nm (blue) in HEK293 cells (AID 720678). The method in brief:
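Triamterene serves as the blue fluorophore standard. Compound signal at 405/460 nm is read in HEK293 wells (2,000 cells, 10% dialyzed FBS) after overnight treatment at 37C.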

The nature of test [9]: qHTS assay to test for compound auto fluorescence at 590 nm (red) in HEK293 cells (AID 720679). The method in brief:
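We plated HEK293 cells in 10% dialyzed FBS medium, let them adhere for 4-5 hr, then added 23 nL compound. Overnight at 37C and 5% CO2 preceded fluorescence measurement at 540/590nm.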

Test [10] in a line: qHTS assay to test for compound auto fluorescence at 535 nm (green) in HEK293 cells (AID 720680).
Test [11] in a line: qHTS assay to test for compound auto fluorescence at 460 nm (blue) in HEK293 cell free culture (AID 720681). An outline of the steps:
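Blue fluorescence (Ex 405/Em 460 nm, triamterene-equivalent) was read immediately after pin transfer of compound or DMSO into medium (DMEM, 10% FBS) without cells.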

Test [12] in a line: qHTS assay to test for compound auto fluorescence at 535 nm (green) in HEK293 cell free culture (AID 720682). The method in brief: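 Steps: dispense DMEM/10% FBS into empty wells; pin in compound or DMSO; measure fluorescence at 485/535 nm. Values are fluorescein equivalents.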
The nature of test [13]: qHTS assay to test for compound auto fluorescence at 590 nm (red) in HEK293 cell free culture (AID 720683). The method in brief: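 Red-channel autofluorescence of compounds in culture medium (DMEM, 10% FBS), no cells, measured at 540/590 nm. Rose Bengal sodium is the reference fluorophore for equivalence.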
The nature of test [14]: qHTS assay to test for compound auto fluorescence at 590 nm (red) in HepG2 cell free culture (AID 720684). The method in brief:
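Steps: dispense MEM/10% FBS medium, no cells; pin compound or DMSO vehicle; read red channel, Ex/Em 540/590 nm. Output given as Rose Bengal sodium equivalents.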

A short description of test [15]: qHTS assay to test for compound auto fluorescence at 460 nm (blue) in HepG2 cell free culture (AID 720685). An outline of the steps: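 Compound (23 nL) or DMSO pinned into cell-free MEM with 10% FBS; blue fluorescence read at 405/460 nm excitation/emission, expressed as auto-fluorescence equivalency to triamterene.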
Test [16] in a line: qHTS assay to test for compound auto fluorescence at 535 nm (green) in HepG2 cell free culture (AID 720686).
Test [17] in a line: qHTS assay to test for compound auto fluorescence at 460 nm (blue) in HepG2 cells (AID 720687). The method in brief: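 Blue-channel autofluorescence (Ex/Em 405/460 nm, triamterene-equivalent) was measured after 1 hr compound exposure at 37 C, 5% CO2. Cells were HepG2, plated overnight at 37 C in MEM plus 10% FBS.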
The nature of test [18]: qHTS assay for small molecule agonists of the p53 signaling pathway (AID 651631; calls by dose curve; note: nearly all actives have a fitted effect of over 15% in size). The method in brief: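 HCT-116 p53RE-bla reporter line, 16 h compound treatment at 37 °C, then fluorescence after 2 h with B/G FRET substrate.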
The target of test [19] is Glucocorticoid receptor (Homo sapiens) (UniProt P04150). As to the kind of experiment: qHTS assay to identify small molecule agonists of the glucocorticoid receptor (GR) signaling pathway (AID 720691; active = well fitted activation curve with a large enough effect in the signal ratio in the repeat runs, not every such curve was filed as active; the % refers to the signal ratio; note: potency is the fitted concentration of half-maximal effect). As to conditions: GR-bla HeLa, beta-lactamase reporter ratio, 18 h; activation: at 62.4 µM (top of the series) unless noted. An outline of the steps:
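GR-bla HeLa cells carrying a GRE-driven beta-lactamase reporter, exposed to compounds for 18 h at 37 C. Reporter activation read as fluorescence after 2 h with LiveBLAzer B/G FRET substrate at room temperature.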

Test [20] has the same target. Put plainly: qHTS assay to identify small molecule antagonists of the glucocorticoid receptor (GR) signaling pathway (AID 720692; active = well fitted inhibition curve with a large enough effect in the signal ratio in the repeat runs, not every such curve was filed as active; the % refers to the signal ratio). The method in brief:
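GR-bla HeLa cells carrying a GRE-driven beta-lactamase reporter received compound after 4 h plating, then dexamethasone (5 nM final). After 18 h at 37C, the FRET substrate was loaded for 2 h at room temperature and fluorescence read.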
% is set by controls: 0 for no effect and ±100 for the full control effect.

Chain of Glucocorticoid receptor (Homo sapiens) (P04150 whole entry, looked up): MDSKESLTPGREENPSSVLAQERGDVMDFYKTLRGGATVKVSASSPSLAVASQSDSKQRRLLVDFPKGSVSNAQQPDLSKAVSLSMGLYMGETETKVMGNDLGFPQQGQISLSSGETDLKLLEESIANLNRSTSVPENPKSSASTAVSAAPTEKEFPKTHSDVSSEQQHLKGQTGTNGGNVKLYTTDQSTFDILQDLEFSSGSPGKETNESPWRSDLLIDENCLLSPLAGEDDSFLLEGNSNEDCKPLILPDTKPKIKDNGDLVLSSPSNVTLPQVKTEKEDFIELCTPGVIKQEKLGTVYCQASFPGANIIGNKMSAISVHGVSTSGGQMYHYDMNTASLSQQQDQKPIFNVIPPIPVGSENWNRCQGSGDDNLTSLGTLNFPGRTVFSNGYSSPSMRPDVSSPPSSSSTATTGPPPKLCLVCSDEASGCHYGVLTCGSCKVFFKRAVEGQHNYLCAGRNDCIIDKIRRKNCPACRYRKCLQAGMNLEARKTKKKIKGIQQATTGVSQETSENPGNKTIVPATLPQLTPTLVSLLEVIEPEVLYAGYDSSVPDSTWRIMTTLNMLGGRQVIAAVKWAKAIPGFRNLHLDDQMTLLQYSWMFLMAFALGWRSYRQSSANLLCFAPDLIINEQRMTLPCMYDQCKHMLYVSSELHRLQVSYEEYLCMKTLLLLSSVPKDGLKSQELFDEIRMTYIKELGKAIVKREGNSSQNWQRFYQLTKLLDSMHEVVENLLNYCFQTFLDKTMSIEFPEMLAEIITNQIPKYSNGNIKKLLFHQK

As to `CCc1c(C(=O)NN2CCCCC2)nn(-c2ccc(Cl)cc2Cl)c1-c1ccc(Br)cc1`, the Potency entry in test [1], in test [3], in test [4], in [6], in test [7] and in [9] was “inactive” each time. The Potency result in [13], in [14] and in [16] was “inactive” in each case. Moreover, the Potency in test [2] is 13.7 µM (active); in [5], 24.3 µM (active). In addition, the compound was classed as inactive in test [8], in test [10], in [11], in test [12], in test [15] and in [17].

In the case of `O=C(O)C(S)C(S)C(=O)O` (stereo not given), the Potency result in test [1], in [2], in test [3], in [4], in test [5] and in test [6] was “inactive” in each case. Besides, the Potency result in test [7], in test [13], in test [14] and in test [16] was “inactive” each time. The result in test [8], in test [10], in test [11], in [12], in test [15] and in [17] was inactive.

As to `CCn1cc(C(=O)O)c(=O)c2cnc(N3CCNCC3)nc21`, the Potency entry in [18], in test [2], in test [3], in test [4] and in [5] was “inactive” throughout. In test [6], the fluorescence, relative to Rose Bengal is 0.305% [at 18.6 µM]. In addition, the fluorescence, % of triamterene in test [8] was -0.0251% [at 18.6 µM]. Also, the fluorescence, % of fluorescent control was -0.324% [at 18.6 µM] in [9]; 6.27% [at 18.6 µM] in test [11]; -0.371% [at 18.6 µM] in test [13]; 0.0041% [at 18.6 µM] in test [15]; -0.128% [at 18.6 µM] in [17]. Besides, the fluorescence, % of fluorescein in test [10] was 0.0376% [at 18.6 µM]. Further, the activity change in test [12] was 0.0637% [at 18.6 µM]. In addition, the fluorescence, % of Rose Bengal in test [14] is -0.185% [at 18.6 µM]. The fluorescence, % of fluorescein control in test [16] is 0.152% [at 18.6 µM].

As to `C1CCCNCCC1`, the Potency entry in test [1], in test [2], in test [3], in test [4], in [5] and in test [6] was “inactive” throughout. Besides, the Potency entry in [7], in test [9], in test [13], in test [14] and in test [16] was “inactive” each time. The compound was classed as inactive in test [8], in [10], in test [11], in [12], in test [15] and in test [17].

As for `O=C(O)c1ccc(S(=O)(=O)O)cc1C(=O)O`, the Potency result in test [1], in test [2], in [3], in test [4], in [6] and in test [7] was “inactive” in each case. The Potency result in [9], in test [13], in [14] and in test [16] was “inactive” in each case. In addition, the compound was classed as inactive in test [8], in [10], in [11], in [12], in test [15] and in test [17].

For `Brc1c2ccccc2c(Br)c2ccccc12`, in [1], the activation was 1.86% [at 8.08 µM]. Also, the activity change, negative = cytotoxicity in [2] was 12.3% [at 8.08 µM]; in test [4], -7.1% [at 8.08 µM]. Further, the activity, negative = cytotoxicity in test [3] was 21.9% [at 8.08 µM]. Also, the fluorescence, relative to Rose Bengal in test [6] is 0.105% [at 3.72 µM]. The fluorescence, % of fluorescein control was 0.0196% [at 3.72 µM] in test [7] and 0.0474% [at 3.72 µM] in [16]. The fluorescence, % of triamterene in test [8] is 0.364% [at 3.72 µM]. Also, the fluorescence, % of fluorescent control in [9] was -0.0447% [at 3.72 µM]; in [11] it was 0.357% [at 3.72 µM]; in test [15] it was 0.581% [at 3.72 µM]; in test [17], 1.18% [at 3.72 µM]. Moreover, the fluorescence, % of fluorescein in test [10] was 0.0022% [at 3.72 µM]. Besides, in [12], the activity change was -0.0415% [at 3.72 µM]. Besides, in test [14], the fluorescence, % of Rose Bengal was 0.241% [at 3.72 µM]. For the same compound, the Potency in test [19] was 0.882 µM (active).

Consider `CCOC(=O)c1cccnc1`, for which the Potency entry in test [18], in test [1], in test [4], in [5], in [6] and in [7] was “inactive” each time. Further, the Potency result in test [9], in [13], in test [14], in test [16], in [19] and in [20] was “inactive” throughout. Moreover, the result in test [8], in [10], in test [12], in test [15] and in test [17] was inactive.
